Screening results: PubChem BioAssay, several laboratories
S1P3 antagonist – antagonists of human S1P3 receptor; Q99500; CHO S1P3 NFAT-BLA reporter, FRET fluorescence, antagonist mode; inhibition, % at 4.98 µM; 170,000 tested, 0.27% active;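 active means inhibition above the plate cutoff, the mean inhibition of test wells on that plate plus 3 SD, cut at about 28% in these data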;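 further: cells challenged with S1P at its EC80 of 0.8 µM; blue over green emission ratio from cleaved BLA substrate after 4 h stimulation; 0% = S1P-stimulated wells and 100% = unstimulated DMSO-only wells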
SUMO HTRF inh – inhibitors of human SUMOylation (UBC9) | P63279 | HTRF SUMOylation assay, SAE1/SAE2 + UBC9, in vitro | inhibition, % at 35 µM | 290,000 tested, 0.36% active; in the data active means inhibition above about 50%, passing the limit was not always enough
S1P4 antagonist – human S1P4 receptor antagonism; O95977; S1P4-expressing cells, antagonist mode, reporter read-out; inhibition, % at 4.98 µM; 220,000 tested, 0.26% active; in the data active means inhibition above about 29%;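 further: 0% = wells stimulated with agonist and 100% = vehicle wells without agonist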
S1P4 agonist – agonists of human S1P4 receptor. S1P4-expressing cell line, agonist reporter assay. activation, % at 4.98 µM. 220,000 tested, 0.35% active. O95977; in the data active means activation above about 11%;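 further: 0% = DMSO vehicle and 100% = reference agonist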
p97 ATPase inh – blocks human p97 ATPase activity; 220,000 tested, 0.42% active; inhibition, % at 8 µM; recombinant p97 ATPase, Kinase-Glo ATP luminescence, 3 h; AID 1481; P55072; in the data active means inhibition above about 15%;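 further: 0% = DMSO vehicle and 100% = wells lacking enzyme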
DTT redox prof – compounds producing H2O2 with reducing agent – biochemical, NIH compound library profiling, artefact control for MLSCN library redox annotation, primary screen; DTT-dependent redox cycling H2O2, phenol red/HRP absorbance; 100% = 100 µM peroxide control, 0% = buffer; activation, % at 10 µM; 200,000 tested, 0.03% active; AID 878;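 active means activation of at least 50% relative to the plate's high and low controls in the primary single-dose screen; inactive means activation below 50%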;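 further: compound incubated with DTT at 0.8 mM final as the reducing agent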
* hit, by the source's call; x = not tested or not shown. In the library only some 1.1% were active in any assay of this set; here they are far more common.

SMILES	S1P3 antagonist	SUMO HTRF inh	S1P4 antagonist	S1P4 agonist	p97 ATPase inh	DTT redox prof
O=C(Nc1ccc2c(c1)OCO2)N1CCN(Cc2ccco2)CC1	-9	-20	-2	-1	-1	-3
CCOC(=O)C(=Nc1ccc(Cl)cc1)NO	3	5	-18	-1	4	0
CC(=O)c1ccc(NC(=O)CCS(=O)(=O)c2ccc3c(c2)n(C)c(=O)c(=O)n3C)cc1	x	-3	x	x	x	x
O=C1CCN(C(=O)c2cccs2)c2ccccc21	5	8	-5	0	3	0
Cc1cc(C)c(S(=O)(=O)NCC(=O)NCc2cc(=O)n(C)c(=O)n2C)c(C)c1	x	10	x	x	x	x
O=C(NCCc1ccccn1)c1nc(Cn2ccc([N+](=O)[O-])n2)no1	x	4	x	x	x	x
O=C(O)c1ccc2c(c1)C(=O)N(c1cccc(-c3nc4ccccc4s3)c1)C2=O	-11	70*	-11	0	4	-1
CCN(CC)CCOC(=O)c1ccc(N/C=C(/C#N)c2nc(-c3cc4ccccc4oc3=O)cs2)cc1	x	55*	x	x	x	x
Cc1cc(NC(=O)CCC(=O)N(CC(=O)NC2CCCC2)Cc2ccc(F)cc2)no1	63*	16	-7	0	-3	-4
O=C1CCCc2cc3c(cc21)CC1(C3)Cc2cc3c(cc2C1)C(=O)CCC3	1	82*	2	1	2	x
O=C(COc1cccc(Cl)c1)Nc1ccc2c(c1)CCC2	-3	-11	-4	-1	-6	0
COc1cccc(/C=N/N2C(=O)C3C4c5ccccc5C(c5ccccc54)C3C2=O)c1OC (configuration not stated)	x	-13	7	13*	6	0
S=C(Nc1ccc2nc(-c3ccccn3)c(-c3ccccn3)nc2c1)N1CCCCC1	-11	69*	-3	0	1	0
O=C(Nc1nccs1)C(=O)c1c[nH]c2ccccc12	x	10	8	-1	7	0
CN(CCO)c1nc(N)c2c(N)nc3c(c2c1C#N)CC(=O)N3Cc1cccs1	4	101*	-12	1	3	-2
CCOC(=O)Cc1nc(-c2cccc(C(F)(F)F)c2)no1	-2	5	4	0	7	-2
CCn1cc(C(=O)NC(C)C23CC4CC(CC(C4)C2)C3)cn1 (configuration not stated)	1	-5	-17	-2	7	0
Cc1nc2ccc(NC(=O)c3cc([N+](=O)[O-])cc([N+](=O)[O-])c3Cl)cc2s1	-1	18	66*	6	10	2
NC(=O)CC(NC(=O)Cc1ccc(Br)cc1)c1ccc(NCCc2ccccc2F)c([N+](=O)[O-])c1 (configuration not stated)	x	63*	x	x	x	x
C/C(=N\NC(=O)c1nnn(-c2nonc2N)c1-c1ccccc1)c1ccco1	x	9	x	x	x	x
CCOC(=O)C1=C(Cc2ccc(F)cc2)C(=O)c2ccccc2C1=O	x	8	18	-1	2	0
O=C(Nc1ccc(Cl)c(Cl)c1)Nc1nccs1	27	26	-13	2	-1	x
COc1ccc(C2=NN(C(=O)c3cccs3)C(c3ccccc3O)C2)cc1 (configuration not stated)	12	56*	12	-1	1	0
Cc1ccccc1NC1=C/C(=N\S(=O)(=O)c2cccs2)c2ccccc2C1=O	x	73*	-1	0	11	1
COc1ccc(S(=O)(=O)N2CCCC2C(=O)n2nc(C)cc2C)cc1 (configuration not stated)	-18	-3	-26	-2	2	-9
SMILES	S1P3 antagonist	SUMO HTRF inh	S1P4 antagonist	S1P4 agonist	p97 ATPase inh	DTT redox prof
COc1ccc(N2C(=O)N(Cc3cccc(F)c3)c3ccccc3S2(=O)=O)cc1	-1	-5	-4	-2	-6	-1
O=C(O)/C=C\c1cccc(-n2nnnc2SCc2ccccc2F)c1	x	6	x	x	x	x
COc1ccc2c(c1)c(CCN1C(=O)c3ccccc3C1=O)cn2C(=O)c1ccco1	55*	-2	0	2	-4	-8
COc1cc(/C=N/N2C(=O)C3C4c5ccccc5C(c5ccccc54)C3C2=O)ccc1O (configuration not stated)	-2	-1	-17	1	-4	0
CCCCN1C(=O)C(=Nc2cccc3cnccc23)c2ccccc21	-27	99*	-5	-1	0	-2
CN(Cc1ccccc1)CC(O)COc1ccc(CNCCc2ccncc2)cc1 (configuration not stated)	-4	1	4	-1	-5	0
COc1ccc(/C=N/Nc2cc(N(C)C)nc(N(C)C)n2)cc1	-4	95*	-14	2	4	0
CCOc1ccc2ccc(OCC)c(/C=N/n3cnnc3)c2c1	x	12	x	x	x	x
CCOC(=O)c1c(-c2ccccc2)oc2ccc(OC(C)C(=O)O)cc12 (configuration not stated)	-8	55*	-3	0	-2	x
CC1CCc2c(sc3nc(SCC(=O)NCc4ccco4)nc(N)c23)C1 (configuration not stated)	92*	-14	15	0	1	2
O=S(=O)(c1cccc(-c2cn3ccccc3n2)c1)N1CCCCC1	x	0	x	x	x	x
Cc1ccc(NC(=O)c2ccccc2)cc1	x	-6	9	-3	-3	0
COc1cc(OC)c(-c2c3cc(O)c(=O)cc-3oc3cc(O)c(O)cc23)cc1OC	12	80*	-5	0	4	1
O=C(c1ccco1)N1CCN(Cc2nc3cc(Cl)ccc3c(=O)[nH]2)CC1	-1	5	-13	1	3	0
COC(=O)c1oc(-c2ccc(Cl)cc2)nc1C	-13	-14	-17	1	-3	0
O=C1C2CCCN2C(c2ccc(F)cc2)N1c1cccc(Cl)c1 (configuration not stated)	-32	5	2	-1	-6	-1
O=[N+]([O-])/C=C/c1c(OCc2ccccc2)ccc2ccccc12	x	6	15	2	9	1
COC(=O)c1cc2sc(Cl)cc2n1CC(=O)Nc1cccc(SC)c1	59*	8	-1	-1	-8	0
CC(=O)Nc1c(S(=O)(=O)c2ccccc2)c2nc3ccccc3nc2n1Cc1ccccc1	x	-4	-14	4	-5	0
O=C(Nc1nnc(-c2ccccc2SCc2ccccc2)s1)Nc1ccccc1F	x	70*	-14	-1	-8	-4
CCN(CC)C(=O)CN(c1cccc(C(F)(F)F)c1)S(C)(=O)=O	x	16	-17	-2	-3	0
COc1ccc(-n2nnnc2S(=O)(=O)CC(=O)N2CCCCC2)cc1	18	13	54*	-3	4	-1
COC(=O)c1c(NC(=O)c2ccco2)sc2c1C(C(=O)OC)CC2 (configuration not stated)	54*	-13	-15	1	0	0
CCCCNC(=O)CC1NCCNC1=O (configuration not stated)	-13	14	-9	-1	-1	0
COc1ccc(-c2nc(CS(=O)(=O)CC(=O)NCc3ccc(F)cc3)c(C)o2)cc1	x	2	x	x	x	x
Cc1cccc(N2CSC3=C(C#N)C(c4ccc(C)o4)CC(=O)N3C2)c1 (configuration not stated)	-6	78*	-12	0	17*	1
